C diff growth: blocks growth of Clostridium difficile. Clostridium difficile clinical isolate growth, OD600, 24 h; stronger effect = lower value. growth activity, negative = inhibition, % at 16 µg/mL (by protocol). 86,000 tested, 0.25% active;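 active = mean growth activity at or below -80% and every replicate also at or below -80%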;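 also: 0% = DMSO wells and -100% = levofloxacin 16 µg/mL wells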
* = called active by the depositor; ! = not confirmed by another sample. This excerpt belongs to a sample that is enriched for hits.

SMILES | C diff growth
COc1ccc(NC(=O)N2CCCCN3[C@H](CO)[C@H](c4ccc(C#CCC(C)C)cc4)[C@H]3C2)cc1 | 33
Fc1cccc(CN2C[C@@H]3N[C@H](C2)[C@@H]3c2ccc(-c3cccc(F)c3)cc2)c1 | -94*
C[C@@H]1CCCCO[C@@H](CN(C)Cc2ccncc2)[C@@H](C)CN([C@@H](C)CO)C(=O)c2cc(NC(=O)C3CCCCC3)ccc2O1 | 3
O=C(C[C@H]1CC[C@@H]2[C@H](COC[C@@H](O)CN2C(=O)Nc2ccc(Cl)c(Cl)c2)O1)NC1CCC1 | 48
O=C(Cc1ccncc1)N1C[C@@H]2N[C@H](C1)C2c1ccc(-c2cccc(F)c2)cc1 (some centres not stated) | 10
CO[C@@H]1CN(C)C(=O)c2ccc(NS(=O)(=O)c3cccc(F)c3)cc2OC[C@@H](C)NC[C@@H]1C | 1
COc1ccc(NC(=O)N2[C@@H]3CNC[C@H]2C3c2ccc(-c3ccc(OC)cc3)cc2)cc1 (some centres not stated) | -11
COCC(=O)N(C)C[C@H]1Oc2ncc(C#CC3(O)CCCC3)cc2C(=O)N([C@H](C)CO)C[C@H]1C | -3
C[C@@H]1CN([C@@H](C)CO)S(=O)(=O)c2ccc(/C=C/c3ccccc3)cc2O[C@@H]1CN(C)Cc1ccc(C(=O)O)cc1 | -9
O=C(C[C@@H]1CC[C@@H]2[C@H](COC[C@H](O)CN2CC2CCCC2)O1)NCC1CC1 | 0
COc1ccc(CN(C)C[C@@H]2OCCCC[C@H](C)Oc3ccc(NC(=O)Nc4cccc5ccccc45)cc3C(=O)N([C@H](C)CO)C[C@H]2C)cc1 | -94*
O=C(NCC[C@@H]1CC[C@H](NC(=O)C2CCC2)[C@H](CO)O1)Nc1ccc(Cl)cc1 | -1
O=C(NCC[C@H]1CC[C@H](NC(=O)C2CC2)[C@@H](CO)O1)Nc1ccc(Cl)cc1 | -1
Cc1ccc(S(=O)(=O)N2C[C@@H]3N[C@H](C2)C3c2ccc(/C=C/c3ccccc3)cc2)cc1 (some centres not stated) | -95*!
COc1cccc(S(=O)(=O)N[C@H]2CC[C@H](CCNC(=O)Nc3cc(F)ccc3F)O[C@@H]2CO)c1 | -6
COc1cc(CN2C[C@@H]3N[C@H](C2)C3c2ccc(-c3ccncc3)cc2)cc(OC)c1 (some centres not stated) | 5
CO[C@H]1CN(C)C(=O)c2ccc(NC(=O)Nc3ccc(Cl)c(Cl)c3)cc2OC[C@H](C)NC[C@H]1C | -97*
O=C(Nc1ccc(C(F)(F)F)cc1)N1[C@@H]2CNC[C@H]1C2c1ccc(/C=C/c2ccccc2)cc1 (some centres not stated) | -103*!
O=C(C[C@@H]1CC[C@@H]2[C@H](COC[C@H](O)CN2C(=O)Nc2ccc(C(F)(F)F)cc2)O1)NCC1CC1 | -54
CNC(=O)C[C@@H]1CC[C@@H]2[C@H](COC[C@H](O)CN2C(=O)Nc2ccc(Cl)c(Cl)c2)O1 | -12
CCCN(C)C[C@H]1OCCCC[C@H](C)Oc2ccc(NC(=O)Nc3ccc(C(F)(F)F)cc3)cc2C(=O)N([C@@H](C)CO)C[C@H]1C | -31
CO[C@H]1CN(C)C(=O)c2ccc(NC(=O)Nc3ccccc3Cl)cc2OC[C@H](C)NC[C@@H]1C | 14
O=C(c1ccc2c(c1)OCO2)N1C[C@@H]2N[C@H](C1)C2c1ccc(/C=C/c2ccccc2)cc1 (some centres not stated) | 47
CC(C)NC(=O)N(C)C[C@@H]1OCCCC[C@@H](C)Oc2ccc(NC(=O)Cc3ccccc3)cc2C(=O)N([C@@H](C)CO)C[C@H]1C | 2
C[C@@H]1CN([C@H](C)CO)C(=O)c2cc(C3=CCCCC3)cnc2O[C@H]1CN(C)C(=O)Cc1cccnc1 | 5
SMILES | C diff growth
O=S(=O)(c1ccc(-c2ccccc2)cc1)N1C[C@@H]2N[C@H](C1)C2c1ccc(-c2ccccc2)cc1 (some centres not stated) | 13
COc1ccccc1CNC(=O)C[C@H]1C[C@H]2c3cc(NC(=O)Nc4ccc(C(F)(F)F)cc4)ccc3O[C@H]2[C@@H](CO)O1 | 8
O=C(C[C@H]1CC[C@H]2[C@@H](COC[C@@H](O)CN2C(=O)Nc2ccc(F)cc2)O1)NC1CCC1 | 13
O=C(Nc1ccccc1F)N1C[C@@H]2N[C@H](C1)C2c1ccc(/C=C/c2ccccc2)cc1 (some centres not stated) | -97*!
O=C(Nc1ccccc1)N1C[C@@H]2N[C@H](C1)[C@@H]2c1ccc(/C=C/c2ccccc2)cc1 | -97*
CO[C@H]1CN(C)C(=O)c2cc(NC(=O)Nc3cccc(Cl)c3)ccc2OC[C@H](C)N(C)C[C@@H]1C | -3
O=C(C1CCC1)N1C[C@@H]2N[C@H](C1)C2c1ccc(-c2cccc(F)c2)cc1 (some centres not stated) | 35
COc1ccc(NC(=O)Nc2ccc3c(c2)C(=O)N([C@@H](C)CO)C[C@@H](C)[C@H](CN(C)Cc2ccc(C(F)(F)F)cc2)OCCCC[C@@H](C)O3)cc1 | 7
OC[C@@H]1Nc2ccc(C#Cc3ccc(F)cc3)cc2[C@@H]2[C@H]1CCN2Cc1ccc2c(c1)OCO2 | 1
O=C(C[C@@H]1CC[C@H]2NC[C@H](O)COC[C@@H]2O1)NCCN1CCCC1 | -8
CNC[C@@H]1Oc2ccc(NS(=O)(=O)c3c(C)noc3C)cc2CC(=O)N([C@H](C)CO)C[C@H]1C | -2
CO[C@@H]1CN(C)C(=O)c2ccc(NC(=O)Nc3cc(Cl)cc(Cl)c3)cc2OC[C@H](C)NC[C@@H]1C | -100*
C[C@@H]1CCCCO[C@@H](CN(C)CC2CC2)[C@H](C)CN([C@H](C)CO)C(=O)c2cc(NC(=O)CCC(F)(F)F)ccc2O1 | 3
O=C(Nc1ccc2c(c1)OCO2)N1[C@@H]2CNC[C@H]1C2c1ccc(/C=C/c2ccccc2)cc1 (some centres not stated) | 34
O=C(C[C@@H]1CC[C@H]2[C@@H](COC[C@H](O)CN2C(=O)Nc2ccc(Cl)c(Cl)c2)O1)NC1CCC1 | 89
CCS(=O)(=O)N1CCC2(CC1)CN(Cc1ccc3c(c1)OCO3)[C@@H](CO)c1c2c2ccc(OC)cc2n1C | -7
O=C(C[C@H]1CC[C@H]2[C@@H](COC[C@H](O)CN2C(=O)Cc2ccccc2)O1)NC1CCCC1 | 5
C[C@@H]1CN([C@@H](C)CO)C(=O)c2cccc(NC(=O)Nc3ccc(C(F)(F)F)cc3)c2O[C@@H]1CN(C)Cc1ccc(Oc2ccccc2)cc1 | -96*
CO[C@@H]1CN(C)C(=O)c2ccc(NC(=O)Nc3cccc(F)c3)cc2OC[C@@H](C)N(C(=O)Nc2c(C)noc2C)C[C@@H]1C | 3
O=C(NCC[C@@H]1CC[C@@H](NC(=O)C2CC2)[C@H](CO)O1)c1ccc(F)cc1 | 0
C[C@H](CO)N1C[C@H](C)[C@@H](CN(C)Cc2ccccc2)Oc2c(NC(=O)Nc3ccc(C(F)(F)F)cc3)cccc2C1=O | 13

Assay outcomes from PubChem.
